Hits are enriched below; roughly 12% of the tested compounds scored in any of these assays.
BAZ2B block = qHTS Assay for Inhibitors of BAZ2B; Bromodomain adjacent to zinc finger domain protein 2B (Homo sapiens), Q9UIF8; AlphaScreen BAZ2B-H3K14Ac peptide displacement; Potency, µM (top dose mostly 114 µM), without a hit: top-dose activity change, negative = inhibition, most hits filed as inhibitors; 360,000 tested, 4.4% active; AID 504333, 2011; also: potency is read from the fitted curve at half-maximal effect; % is scaled to controls: 0 for no effect and ±100 for the full control effect; nearly all actives have a fitted effect of over 60% in size
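In this displacement format the biotinylated H3(5-23) peptide acetylated at Lys14 serves as ligand at 50 nM, with BAZ2B at 50 nM in PBS pH 7.4 containing 0.01% Tween-20. Donor and acceptor beads are 10 ug/mL final.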
JMJD2A Tudor inh = qHTS Assay for Inhibitors of JMJD2A-Tudor Domain; Lysine-specific demethylase 4A (Homo sapiens), O75164; AlphaScreen JMJD2A-Tudor / H3K4me3 peptide binding; Potency, µM (doses to about 114 µM), inactives show top-dose activity change, negative = inhibition, hits mostly inhibitors; 390,000 tested, 4.4% active; AID 504339, 2011; also: potency is read from the fitted curve at half-maximal effect; % is scaled to controls: 0 for no effect and ±100 for the full control effect; nearly all actives have a fitted effect of over 50% in size
HP1b binding inh = HTS for Inhibitors of HP1-beta Chromodomain Interactions with Methylated Histone Tails | Potency, µM (titrated, usually from 114 µM), for inactives: at the top dose activity change, negative = inhibition, actives largely listed as inhibitors | Chromobox protein homolog 1 (Homo sapiens), P83916 | 390,000 tested, 0.56% active | AlphaScreen HP1-beta / biotin-H3K9me3 peptide binding; also: potency is read from the fitted curve at half-maximal effect; nearly all actives have a fitted effect of over 70% in size
Target sequence (P83916 whole entry, looked up): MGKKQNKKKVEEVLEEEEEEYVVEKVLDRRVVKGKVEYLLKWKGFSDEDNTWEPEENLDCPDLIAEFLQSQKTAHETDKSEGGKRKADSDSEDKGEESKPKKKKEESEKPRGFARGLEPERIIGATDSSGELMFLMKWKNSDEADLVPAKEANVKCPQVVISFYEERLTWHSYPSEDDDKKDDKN
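Compound inhibition of the preformed complex between 50 nM HP1-beta and 50 nM biotinylated H3K9me3 peptide was read by AlphaScreen. Buffer was PBS pH 7.4 with 0.01% Tween-20. Incubations ran 30 min at room temperature, with 10 ug/mL donor/acceptor beads.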
PI5P4Ka inh = qHTS for Inhibitors of phosphatidylinositol 5-phosphate 4-kinase (PI5P4K); Phosphatidylinositol 5-phosphate 4-kinase type-2 alpha (Homo sapiens), P48426; PI5P4Kalpha enzyme, ADP-Glo luminescence, 60 min; active compounds read low; max response, %; 330,000 tested, 1.2% active; AID 652105, 2013; active = max response of -50% or lower; inconclusive = between -30% and -50%; inactive = -30% or higher; also: value at the top dose of about 77 µM; % is scaled to controls: 0 for no effect and ±100 for the full control effect
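Compounds were pin-transferred onto PI5P4Kalpha and substrate in HEPES pH 7.4 buffer with EGTA, CHAPS and 5% DMSO. ATP (5 microM final) started the reaction, which ran 60 minutes at room temperature before ADP-Glo detection.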
G9a inh = qHTS Assay for Inhibitors of Histone Lysine Methyltransferase G9a; Histone-lysine N-methyltransferase EHMT2 (Homo sapiens), Q96KQ7; G9a H3K9 monomethylation, AlphaScreen, 2 h; Potency, µM (highest dose often 102 µM), for inactives: top-dose activity, negative = inhibition, hits mostly inhibitors; 350,000 tested, 8.8% active; also: potency is read from the fitted curve at half-maximal effect; % is scaled to controls: 0 for no effect and ±100 for the full control effect; nearly all actives have a fitted effect of over 75% in size
Target sequence (Q96KQ7 913-1193 limits assumed): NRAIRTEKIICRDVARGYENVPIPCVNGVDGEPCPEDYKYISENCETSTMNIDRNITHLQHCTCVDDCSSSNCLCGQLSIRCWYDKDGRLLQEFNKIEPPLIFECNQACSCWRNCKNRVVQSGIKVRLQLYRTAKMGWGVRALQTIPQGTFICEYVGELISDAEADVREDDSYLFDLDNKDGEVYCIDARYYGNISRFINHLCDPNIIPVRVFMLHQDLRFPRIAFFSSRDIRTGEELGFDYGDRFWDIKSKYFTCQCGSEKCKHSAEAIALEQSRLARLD
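Step 1: enzyme (final 20 nM) with compound, 15 min RT. Step 2: substrate peptide 500 nM and SAM 20 uM, 2 h RT. Step 3: anti-H3K9me1 antibody and AlphaScreen beads, 10 min, then plate read.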
PLK1 PBD inh = qHTS for Inhibitors of PLK1-PDB (polo-like kinase 1 - polo-box domain): Primary Screen | Potency, µM, for inactives: max response, negative = inhibition, usual class: inhibitors | 360,000 tested, 2.8% active | Plk1 PBD binding of FITC phosphopeptide, fluorescence polarization; also: potency is read from the fitted curve at half-maximal effect; series mostly up to about 57 µM; % is scaled to controls: 0 for no effect and ±100 for the full control effect; nearly all actives have a fitted effect of over 65% in size
* = called active by the depositor; ? = inconclusive; . = not tested or not shown; [ ] = remark or other dose. Unless noted, calls follow the shape of the dose curve; as a rule, active = well fitted curve in the direction sought with a large enough effect; inconclusive = small, poorly fitted or top-dose-only effect, or another doubt; inactive = no such curve, though single readings can be large; an effect the other way counts as inactive or inconclusive.

SMILES	BAZ2B block	JMJD2A Tudor inh	HP1b binding inh	PI5P4Ka inh	G9a inh	PLK1 PBD inh
COc1ccccc1CNC(=O)c1ccc(N2CCCC2)c(NC(=O)NCc2ccccc2)c1	-15%	-6%	28%	.	7%[12.7 µM]	.
CCN(C[C@H]1N[C@@](Cc2ccccc2)(C(=O)OC)[C@H]2C(=O)N(C)C(=O)[C@@H]12)C(=O)Nc1ccc(Cl)cc1	.	-1%	52%	0	.	-8%
CN(/N=C/c1cccnc1)c1cnc2ccccc2n1	4%	-3%	56%	4	25%	-10%
C#CCNC(=O)C1=C[C@H](c2coc3ccccc3c2=O)[C@@H](CCCO)[C@H](OCC)O1	-14%	-9%	34%	2	16%[12.7 µM]	-8%
COc1ccc(NC(=O)c2sc(=S)[nH]c2N)cc1	?	35µM*	-27%	?	?	?
Cc1ccc(S(=O)(=O)NC(=O)Nc2ncc3c(n2)CC(c2ccco2)CC3=O)cc1 (stereo not given)	-28%	-6%	50%	-4	18µM*	-13%
CC(=O)NC(Cc1ccccc1)C(=O)NC1CCN(C(=O)c2ccc([N+](=O)[O-])cc2)CC1 (stereo not given)	10%	-34%	11%	-14	21%	3.4µM*
O=C(c1cc2ccccc2cc1O)N1CCN(c2ccccc2O)CC1	-35%	?	-13%	-25	45µM*	-3%
Cc1cc(Br)cc2c1NC(=O)C2(O)CC(=O)c1ccco1 (stereo not given)	7%	-9%	61%	1	6%	-16%
CCOc1ccc(CNC(=O)c2ccc3c(c2)c(C)c(C)n3C)cc1	40µM*	?	-11%	.	-48%[59 µM]	.
O=C(Nc1ccc(N2CCCC2)cc1)c1cc2ccccc2o1	25µM*	?	-12%	-21	.	-3%
O=C1CCCCN1CC(=O)N1CCCC(Nc2ccc(F)c(F)c2)C1 (stereo not given)	-4%	?	2%	-16	7%	21µM*
Cc1noc(C)c1CSCC(=O)Nc1cccc(C(F)(F)F)c1	.	-8%	39%	9	.	1%
O=c1[nH]cnc2sc3c(c12)CCN(Cc1ccccc1)C3	-17%	-16%	23%	-1	?	-16%
COc1ccc(N2CCN(C(=O)NCc3ccc(C)cc3)CC2)cc1	-25%	-6%	16%	2	40µM*	0%
COc1ccc(OC)c(NC(=O)CSc2nccn2Cc2ccco2)c1	-36%	-33%	-3%	4	50µM*	-15%
Cc1ccc2nc(N3C(=O)C(O)=C(C(=O)c4ccco4)C3c3cccs3)sc2c1 (stereo not given)	45µM*	18µM*	-21%	.	25µM*	27µM*
CCOC(=O)N1CCN(C(=O)CN(C)S(=O)(=O)c2ccc(Cl)cc2)CC1	-1%	-6%	-2%	6	28%	-3%
CCCNS(=O)(=O)c1ccc(-n2cnnn2)c(OC)c1	-3%	-9%	46%	-1	3%	2%
COc1ccc(/C=C2\SC(=O)N(CCNC(=O)CCS(=O)(=O)c3ccc(C)cc3)C2=O)cc1	-7%	?	?	1	?	30µM*
Cc1cc2nc3c(=O)[nH]c(=O)nc-3n(C[C@H](O)[C@H](O)[C@H](O)COP(=O)(O)OP(=O)(O)OC[C@H]3O[C@@H](n4cnc5c(N)ncnc54)[C@H](O)[C@@H]3O)c2cc1C	.	.	.	.	-29%[12.7 µM]	.
CN1C(=S)SC(C)(NO)C1(C)C (stereo not given)	?	22µM*	?	.	?	?
COc1cccc(-n2cc(-c3ccc(F)cc3)[nH]c2=S)c1	50µM*	45µM*	14%	-29	?	-5%
O=C(CN(c1cc(C(F)(F)F)ccc1Cl)S(=O)(=O)c1ccccc1)NCCc1ccccc1	0%	8%	22%	.	?	.
Cc1sc2ncnc(N3CCCC(C)C3)c2c1C (stereo not given)	-9%	19%	55%	-4	56µM*	3%
SMILES	BAZ2B block	JMJD2A Tudor inh	HP1b binding inh	PI5P4Ka inh	G9a inh	PLK1 PBD inh
O=C(CSc1nnc2scc(-c3ccc(Cl)cc3)n12)NCc1ccco1	4%	-20%	7%	.	26%[59 µM]	-4%
Cn1c(=O)c2cc(NC(=O)NCc3ccccc3)ccc2n1C/C=C/c1ccccc1	.	.	.	4	.	-6%
Cc1ccc2nc(-c3ccc(NC(=O)c4ccco4)cc3)[nH]c2c1	-16%	-34%	-20%	.	28µM*	-2%
Cc1ccc(C2NC(=O)c3c(sc4c3CCN(C)C4)N2)s1 (stereo not given)	-30%	?	-31%	.	?	-16%
Cc1cc(N2C(=O)C(O)=C(C(=O)c3cccs3)C2c2cccc(Br)c2)no1 (stereo not given)	-29%	-29%	-8%	1	?	?
CC(c1ccon1)N(C)C(=O)c1cccc(OC2CCN(S(C)(=O)=O)CC2)c1 (stereo not given)	.	.	.	-3	.	3%
COc1ccc(CNC(=O)/C=C/c2ccco2)cc1OC	-12%	-5%	30%	0	45µM*	-6%

Bioassay records: PubChem BioAssay, National Center for Advancing Translational Sciences (NCATS)
